The full data set covers some 7,900 targets. This sample favours those with a hit. About 0.6% of all pairs of compound and target were hits.
Tests used:
Assay in all cases: log2 fold change, soluble protein after heating vs DMSO (PISA); higher = thermal stabilisation; K562 cells, 10 uM, 30 min; active = over 0.2 and 3.5 SD of the protein, either way, in both replicates (recomputed)
[1] = compound: COC1=CC=C(C=C1)CN2C=CC3=C2C=C(C=C3)C(=O)NO
Outline: (§1)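 K562 cells (2×10^6 cells/mL) were treated with 10 μM compound for 30 min, and aliquots were heated for 3 min over 48°C-58°C. Pooled aliquots were extracted in PBS with 0.5% NP-40 at 4°C, and the supernatant after 21,000xg for 90 min was measured by TMTpro 16plex LC-MS/MS with channel sums equalised. Reported thermal stability, relative to control samples and from duplicates, is a log2 fold change.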

filanesib = compound: CON(C)C(=O)N1N=C(c2cc(F)ccc2F)S[C@@]1(CCCN)c1ccccc1 [filanesib]
Outline: as §1

zotarolimus = compound: CO[C@H]1C[C@@H]2CC[C@@H](C)[C@@](O)(O2)C(=O)C(=O)N2CCCC[C@H]2C(=O)O[C@H]([C@H](C)C[C@@H]2CC[C@H](n3cnnn3)[C@H](OC)C2)CC(=O)[C@H](C)/C=C(\C)[C@@H](O)[C@@H](OC)C(=O)[C@H](C)C[C@H](C)/C=C/C=C/C=C/1C [zotarolimus]
Outline: as §1

idasanutlin = compound: COc1cc(C(=O)O)ccc1NC(=O)[C@@H]1N[C@@H](CC(C)(C)C)[C@](C#N)(c2ccc(Cl)cc2F)[C@H]1c1cccc(Cl)c1F [idasanutlin]
Outline: as §1

alisertib = compound: COc1cc(Nc2ncc3c(n2)-c2ccc(Cl)cc2C(c2c(F)cccc2OC)=NC3)ccc1C(=O)O [alisertib]
Outline: as §1

[2] = compound: COc1cc2nc(-c3cc(F)ccc3O)nc(N[C@@H]3CNC[C@H]3C(C)(C)O)c2cc1OC
Outline: as §1

gefitinib = compound: COc1cc2ncnc(Nc3ccc(F)c(Cl)c3)c2cc1OCCCN1CCOCC1 [gefitinib]
Outline: as §1

[3] = compound: COc1cccc2cc(-c3nc([C@H]4CC[C@H](C(=O)O)CC4)n4ncnc(N)c34)[nH]c12
Outline: as §1

lapatinib = compound: CS(=O)(=O)CCNCc1ccc(-c2ccc3ncnc(Nc4ccc(OCc5cccc(F)c5)c(Cl)c4)c3c2)o1 [lapatinib]
Outline: as §1

pictilisib = compound: CS(=O)(=O)N1CCN(Cc2cc3nc(-c4cccc5[nH]ncc45)nc(N4CCOCC4)c3s2)CC1 [pictilisib]
Outline: as §1

Measured: log2 fold change

METAP1D (UniProt Q6UB28)
active: [1] 0.342
inactive: filanesib -0.097 | zotarolimus 0.054 | idasanutlin 0.079 | alisertib -0.085 | [2] 0.021 | gefitinib -0.029 | [3] -0.035 | lapatinib -0.062

LMF2 (UniProt Q9BU23)
inactive: [1] -0.041 | filanesib -0.011 | zotarolimus -0.027 | idasanutlin -0.02 | alisertib -0.025 | [2] -0.014 | gefitinib 0.013 | [3] -0.021 | lapatinib 0.062 | pictilisib -0.095

MAML1 (UniProt Q92585)
inactive: [1] -0.065 | filanesib 0.152 | zotarolimus -0.065

ILRUN (UniProt Q9H6K1)
inactive: [1] -0.051 | filanesib -0.016 | zotarolimus 0.042 | idasanutlin -0.101 | alisertib -0.03 | [2] -0.002 | gefitinib 0.048 | [3] 0.09 | lapatinib 0.08

LDLRAP1 (UniProt Q5SW96)
inactive: [1] 0.023

MGST1 (UniProt P10620)
inactive: [1] 0.039 | filanesib -0.019 | zotarolimus 0.006 | idasanutlin -0.06 | alisertib 0.013 | [2] 0.152 | gefitinib -0.036 | [3] -0.043 | lapatinib -0.009 | pictilisib 0.112

MFSD11 (UniProt O43934)
inactive: [1] -0.029 | zotarolimus -0.003 | idasanutlin -0.055 | alisertib -0.009 | [2] -0.046 | gefitinib -0.064 | [3] -0.002 | lapatinib 0.041 | pictilisib 0.02
active: filanesib -0.464

MFF (UniProt Q9GZY8)
Chain of UniProt Q9GZY8 (Q9GZY8 whole entry, looked up): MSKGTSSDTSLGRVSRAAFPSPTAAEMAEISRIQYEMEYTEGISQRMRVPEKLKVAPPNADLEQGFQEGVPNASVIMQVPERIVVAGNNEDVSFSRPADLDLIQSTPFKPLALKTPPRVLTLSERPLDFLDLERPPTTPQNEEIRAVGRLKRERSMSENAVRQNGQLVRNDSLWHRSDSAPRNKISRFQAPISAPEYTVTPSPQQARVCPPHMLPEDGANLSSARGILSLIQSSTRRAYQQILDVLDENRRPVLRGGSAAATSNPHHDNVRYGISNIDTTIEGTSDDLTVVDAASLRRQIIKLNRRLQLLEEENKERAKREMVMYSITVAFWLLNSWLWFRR
inactive: [1] 0.038 | filanesib 0.075 | zotarolimus -0.022 | idasanutlin 0.053 | alisertib 0.024 | [2] -0.141 | gefitinib 0.012 | [3] 0.128 | lapatinib -0.061 | pictilisib 0.103

ITPRIP (UniProt Q8IWB1)
inactive: [1] -0.042 | filanesib -0.022 | zotarolimus -0.024 | idasanutlin 0.014 | alisertib 0.012 | [2] -0.021 | gefitinib 0.018 | [3] -0.043 | lapatinib -0.038 | pictilisib 0.049

L2HGDH (UniProt Q9H9P8)
inactive: [1] 0.096 | filanesib -0.121 | zotarolimus 0.07 | idasanutlin -0.037 | alisertib -0.019 | [2] -0.034 | gefitinib -0.01 | [3] 0.041 | lapatinib -0.069 | pictilisib 0.115

KIFBP (UniProt Q96EK5)
inactive: [1] 0.058 | filanesib -0.095 | zotarolimus 0.074 | idasanutlin -0.09 | alisertib 0.106 | [2] -0.028 | gefitinib 0.01 | [3] 0.01 | lapatinib -0.049 | pictilisib -0.071

IK (UniProt Q13123)
inactive: [1] 0.056 | filanesib 0.156 | zotarolimus 0.007 | idasanutlin 0.102 | alisertib -0.044 | [2] 0.07 | gefitinib 0.027 | [3] -0.096 | lapatinib -0.008 | pictilisib -0.035

IPO13 (UniProt O94829)
inactive: [1] -0.017 | filanesib -0.144 | zotarolimus -0.039 | idasanutlin -0.038 | alisertib 0.021 | [2] -0.024 | gefitinib -0.047 | [3] 0.008 | lapatinib 0.038 | pictilisib 0.109

ITIH4 (UniProt Q14624)
inactive: [1] 0.252 | filanesib -0.174 | idasanutlin 0.184 | alisertib -0.047 | [2] -0.146 | gefitinib -0.093 | [3] 0.277 | lapatinib -0.034 | pictilisib -0.241
active: zotarolimus -0.896

LMNB1 (UniProt P20700)
inactive: [1] -0.034 | filanesib 0.131 | zotarolimus 0.053 | idasanutlin 0.14 | alisertib -0.075 | [2] -0.09 | gefitinib -0.002 | [3] 0.064 | lapatinib 0.087 | pictilisib 0.005

LSR (UniProt Q86X29)
inactive: [1] 0.107 | filanesib 0.116 | zotarolimus -0.011 | idasanutlin -0.022 | alisertib -0.122 | [2] 0.027 | gefitinib 0.021 | [3] 0.033 | lapatinib -0.056 | pictilisib 0.121

MFSD5 isoform 2 (UniProt Q6N075)
inactive: [1] 0.037 | filanesib 0.018 | zotarolimus -0.149 | idasanutlin -0.058 | alisertib 0.011 | [2] -0.026 | gefitinib 0.039 | [3] 0.12 | lapatinib 0.045 | pictilisib 0.062

LYPLA2 (UniProt O95372)
inactive: [1] 0.188 | filanesib 0.014 | zotarolimus 0.002 | idasanutlin 0.027 | alisertib 0.121 | [2] -0.23 | gefitinib 0.047 | [3] 0.044 | lapatinib -0.048 | pictilisib -0.026

MAP4 (UniProt P27816)
inactive: [1] -0.002 | filanesib 0.022 | zotarolimus -0.029 | idasanutlin 0.028 | alisertib -0.034 | [2] -0.027 | gefitinib -0.019 | [3] -0.003 | lapatinib -0.002 | pictilisib -0.078

MAGI1 (UniProt Q96QZ7)
Chain of UniProt Q96QZ7 (Q96QZ7 whole entry, looked up): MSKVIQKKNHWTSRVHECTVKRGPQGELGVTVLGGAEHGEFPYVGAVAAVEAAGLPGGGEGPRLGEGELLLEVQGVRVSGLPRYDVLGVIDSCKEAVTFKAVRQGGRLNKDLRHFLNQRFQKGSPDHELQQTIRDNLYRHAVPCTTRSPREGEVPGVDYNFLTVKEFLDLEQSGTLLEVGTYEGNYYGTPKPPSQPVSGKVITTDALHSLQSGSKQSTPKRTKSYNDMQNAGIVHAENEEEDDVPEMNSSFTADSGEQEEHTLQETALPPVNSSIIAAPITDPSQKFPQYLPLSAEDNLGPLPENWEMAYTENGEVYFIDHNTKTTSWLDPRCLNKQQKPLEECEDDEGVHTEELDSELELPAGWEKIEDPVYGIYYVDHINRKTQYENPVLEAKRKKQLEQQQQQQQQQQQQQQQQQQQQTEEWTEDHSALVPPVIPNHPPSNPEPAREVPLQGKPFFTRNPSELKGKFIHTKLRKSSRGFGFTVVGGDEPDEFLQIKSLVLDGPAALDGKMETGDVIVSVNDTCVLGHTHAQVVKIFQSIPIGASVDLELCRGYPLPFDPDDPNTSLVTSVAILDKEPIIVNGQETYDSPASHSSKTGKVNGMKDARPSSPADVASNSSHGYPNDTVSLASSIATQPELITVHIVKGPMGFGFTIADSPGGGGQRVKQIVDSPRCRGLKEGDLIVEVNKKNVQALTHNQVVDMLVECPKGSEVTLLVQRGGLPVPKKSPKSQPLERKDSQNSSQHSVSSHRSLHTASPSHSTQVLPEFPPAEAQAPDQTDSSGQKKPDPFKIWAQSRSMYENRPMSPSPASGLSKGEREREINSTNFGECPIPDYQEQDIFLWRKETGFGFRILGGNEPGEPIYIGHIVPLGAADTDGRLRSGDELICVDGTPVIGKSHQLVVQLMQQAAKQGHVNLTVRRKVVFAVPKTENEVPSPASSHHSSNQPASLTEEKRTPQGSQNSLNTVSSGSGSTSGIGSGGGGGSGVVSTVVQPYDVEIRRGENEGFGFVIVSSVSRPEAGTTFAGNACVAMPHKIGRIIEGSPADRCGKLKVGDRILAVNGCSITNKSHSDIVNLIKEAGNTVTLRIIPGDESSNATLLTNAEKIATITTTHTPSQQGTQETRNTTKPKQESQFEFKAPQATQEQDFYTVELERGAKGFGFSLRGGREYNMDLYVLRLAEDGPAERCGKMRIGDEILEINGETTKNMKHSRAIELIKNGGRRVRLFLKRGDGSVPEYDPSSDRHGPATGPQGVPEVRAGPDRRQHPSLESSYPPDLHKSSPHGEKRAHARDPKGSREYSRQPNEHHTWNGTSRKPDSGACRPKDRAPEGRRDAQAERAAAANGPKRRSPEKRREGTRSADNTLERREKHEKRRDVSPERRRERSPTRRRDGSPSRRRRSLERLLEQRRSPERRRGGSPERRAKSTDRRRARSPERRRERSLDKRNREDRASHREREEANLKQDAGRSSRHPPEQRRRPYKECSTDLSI
inactive: [1] -0.031 | filanesib 0.053 | zotarolimus -0.044 | idasanutlin 0.084 | alisertib -0.01 | [2] 0.005 | gefitinib 0.042 | [3] -0.012 | lapatinib 0.01 | pictilisib 0.053

MAP2K7 isoform 4 (UniProt O14733)
inactive: [1] -0.018 | filanesib -0.029 | zotarolimus -0.042 | idasanutlin -0.003 | alisertib -0.029 | [2] 0.019 | gefitinib -0.027 | [3] 0.048 | lapatinib -0.016 | pictilisib 0.137

LNPEP (UniProt Q9UIQ6)
inactive: [1] 0.001 | filanesib -0.014 | zotarolimus -0.03 | idasanutlin -0.014 | alisertib -0.01 | [2] 0.016 | gefitinib 0.01 | [3] 0.058 | lapatinib 0.003 | pictilisib 0.04

KPNA1 (UniProt P52294)
Chain of UniProt P52294 (P52294 whole entry, looked up): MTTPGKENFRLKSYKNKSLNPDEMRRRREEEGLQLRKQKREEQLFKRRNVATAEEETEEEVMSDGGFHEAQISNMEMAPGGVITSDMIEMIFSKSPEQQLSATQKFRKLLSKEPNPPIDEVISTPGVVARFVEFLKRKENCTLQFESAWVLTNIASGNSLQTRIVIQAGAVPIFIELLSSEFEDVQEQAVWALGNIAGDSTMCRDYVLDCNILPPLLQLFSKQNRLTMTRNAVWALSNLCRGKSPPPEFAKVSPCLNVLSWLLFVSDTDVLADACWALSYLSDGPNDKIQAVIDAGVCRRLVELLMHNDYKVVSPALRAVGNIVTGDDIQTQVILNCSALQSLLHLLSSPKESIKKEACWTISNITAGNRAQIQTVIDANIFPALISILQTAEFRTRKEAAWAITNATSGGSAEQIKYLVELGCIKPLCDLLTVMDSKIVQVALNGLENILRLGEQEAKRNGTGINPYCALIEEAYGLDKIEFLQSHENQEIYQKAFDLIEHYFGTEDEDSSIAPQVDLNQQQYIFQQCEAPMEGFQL
inactive: [1] -0.115 | filanesib 0.072 | zotarolimus 0.065 | idasanutlin 0.019 | alisertib 0.078 | [2] 0.083 | gefitinib 0.011 | [3] -0.042 | lapatinib 0.01 | pictilisib 0.094

KPNA4 (UniProt O00629)
inactive: [1] 0.017 | filanesib -0.028 | zotarolimus 0.015 | idasanutlin -0.068 | alisertib -0.026 | [2] -0.091 | gefitinib 0.041 | [3] 0.044 | lapatinib -0.017 | pictilisib -0.025

INPP5B (UniProt P32019)
inactive: [1] 0 | filanesib -0.015 | zotarolimus 0.002 | idasanutlin -0.003 | alisertib 0.03 | [2] 0.052 | gefitinib -0.008 | [3] -0.043 | lapatinib 0.006 | pictilisib 0.04

MAPK8 isoform 3 (UniProt P45983)
inactive: [1] 0.025 | filanesib 0.064 | zotarolimus 0.018 | idasanutlin -0.08 | alisertib 0.007 | [2] 0.234 | gefitinib -0.026 | [3] 0.035 | lapatinib -0.045 | pictilisib 0.287

LDLR (UniProt P01130)
inactive: [1] -0.012 | filanesib 0.005 | zotarolimus -0.07 | idasanutlin 0.009 | alisertib 0.073 | [2] -0.017 | gefitinib 0.095 | [3] 0.008 | lapatinib 0.042 | pictilisib 0.078

LIAS (UniProt O43766)
inactive: [1] -0.131 | filanesib -0.049 | zotarolimus -0.097 | idasanutlin -0.032 | alisertib -0.041 | [2] 0.132 | gefitinib 0.014 | [3] 0.036 | lapatinib -0.051 | pictilisib 0.078

MAGEC2 (UniProt Q9UBF1)
inactive: [1] 0.018 | filanesib -0.032 | zotarolimus 0.039 | idasanutlin -0.045 | alisertib -0.044 | [2] 0.015 | gefitinib -0.018 | [3] -0.005 | lapatinib -0.004 | pictilisib 0.058

LONP2 (UniProt Q86WA8)
inactive: [1] -0.002 | filanesib -0.019 | zotarolimus -0.02 | idasanutlin -0.177 | alisertib -0.115 | [2] 0.375 | gefitinib 0.129 | [3] 0.015 | lapatinib 0.1 | pictilisib -0.041

MAST4 (UniProt O15021)
Chain of UniProt O15021 (O15021 whole entry, looked up): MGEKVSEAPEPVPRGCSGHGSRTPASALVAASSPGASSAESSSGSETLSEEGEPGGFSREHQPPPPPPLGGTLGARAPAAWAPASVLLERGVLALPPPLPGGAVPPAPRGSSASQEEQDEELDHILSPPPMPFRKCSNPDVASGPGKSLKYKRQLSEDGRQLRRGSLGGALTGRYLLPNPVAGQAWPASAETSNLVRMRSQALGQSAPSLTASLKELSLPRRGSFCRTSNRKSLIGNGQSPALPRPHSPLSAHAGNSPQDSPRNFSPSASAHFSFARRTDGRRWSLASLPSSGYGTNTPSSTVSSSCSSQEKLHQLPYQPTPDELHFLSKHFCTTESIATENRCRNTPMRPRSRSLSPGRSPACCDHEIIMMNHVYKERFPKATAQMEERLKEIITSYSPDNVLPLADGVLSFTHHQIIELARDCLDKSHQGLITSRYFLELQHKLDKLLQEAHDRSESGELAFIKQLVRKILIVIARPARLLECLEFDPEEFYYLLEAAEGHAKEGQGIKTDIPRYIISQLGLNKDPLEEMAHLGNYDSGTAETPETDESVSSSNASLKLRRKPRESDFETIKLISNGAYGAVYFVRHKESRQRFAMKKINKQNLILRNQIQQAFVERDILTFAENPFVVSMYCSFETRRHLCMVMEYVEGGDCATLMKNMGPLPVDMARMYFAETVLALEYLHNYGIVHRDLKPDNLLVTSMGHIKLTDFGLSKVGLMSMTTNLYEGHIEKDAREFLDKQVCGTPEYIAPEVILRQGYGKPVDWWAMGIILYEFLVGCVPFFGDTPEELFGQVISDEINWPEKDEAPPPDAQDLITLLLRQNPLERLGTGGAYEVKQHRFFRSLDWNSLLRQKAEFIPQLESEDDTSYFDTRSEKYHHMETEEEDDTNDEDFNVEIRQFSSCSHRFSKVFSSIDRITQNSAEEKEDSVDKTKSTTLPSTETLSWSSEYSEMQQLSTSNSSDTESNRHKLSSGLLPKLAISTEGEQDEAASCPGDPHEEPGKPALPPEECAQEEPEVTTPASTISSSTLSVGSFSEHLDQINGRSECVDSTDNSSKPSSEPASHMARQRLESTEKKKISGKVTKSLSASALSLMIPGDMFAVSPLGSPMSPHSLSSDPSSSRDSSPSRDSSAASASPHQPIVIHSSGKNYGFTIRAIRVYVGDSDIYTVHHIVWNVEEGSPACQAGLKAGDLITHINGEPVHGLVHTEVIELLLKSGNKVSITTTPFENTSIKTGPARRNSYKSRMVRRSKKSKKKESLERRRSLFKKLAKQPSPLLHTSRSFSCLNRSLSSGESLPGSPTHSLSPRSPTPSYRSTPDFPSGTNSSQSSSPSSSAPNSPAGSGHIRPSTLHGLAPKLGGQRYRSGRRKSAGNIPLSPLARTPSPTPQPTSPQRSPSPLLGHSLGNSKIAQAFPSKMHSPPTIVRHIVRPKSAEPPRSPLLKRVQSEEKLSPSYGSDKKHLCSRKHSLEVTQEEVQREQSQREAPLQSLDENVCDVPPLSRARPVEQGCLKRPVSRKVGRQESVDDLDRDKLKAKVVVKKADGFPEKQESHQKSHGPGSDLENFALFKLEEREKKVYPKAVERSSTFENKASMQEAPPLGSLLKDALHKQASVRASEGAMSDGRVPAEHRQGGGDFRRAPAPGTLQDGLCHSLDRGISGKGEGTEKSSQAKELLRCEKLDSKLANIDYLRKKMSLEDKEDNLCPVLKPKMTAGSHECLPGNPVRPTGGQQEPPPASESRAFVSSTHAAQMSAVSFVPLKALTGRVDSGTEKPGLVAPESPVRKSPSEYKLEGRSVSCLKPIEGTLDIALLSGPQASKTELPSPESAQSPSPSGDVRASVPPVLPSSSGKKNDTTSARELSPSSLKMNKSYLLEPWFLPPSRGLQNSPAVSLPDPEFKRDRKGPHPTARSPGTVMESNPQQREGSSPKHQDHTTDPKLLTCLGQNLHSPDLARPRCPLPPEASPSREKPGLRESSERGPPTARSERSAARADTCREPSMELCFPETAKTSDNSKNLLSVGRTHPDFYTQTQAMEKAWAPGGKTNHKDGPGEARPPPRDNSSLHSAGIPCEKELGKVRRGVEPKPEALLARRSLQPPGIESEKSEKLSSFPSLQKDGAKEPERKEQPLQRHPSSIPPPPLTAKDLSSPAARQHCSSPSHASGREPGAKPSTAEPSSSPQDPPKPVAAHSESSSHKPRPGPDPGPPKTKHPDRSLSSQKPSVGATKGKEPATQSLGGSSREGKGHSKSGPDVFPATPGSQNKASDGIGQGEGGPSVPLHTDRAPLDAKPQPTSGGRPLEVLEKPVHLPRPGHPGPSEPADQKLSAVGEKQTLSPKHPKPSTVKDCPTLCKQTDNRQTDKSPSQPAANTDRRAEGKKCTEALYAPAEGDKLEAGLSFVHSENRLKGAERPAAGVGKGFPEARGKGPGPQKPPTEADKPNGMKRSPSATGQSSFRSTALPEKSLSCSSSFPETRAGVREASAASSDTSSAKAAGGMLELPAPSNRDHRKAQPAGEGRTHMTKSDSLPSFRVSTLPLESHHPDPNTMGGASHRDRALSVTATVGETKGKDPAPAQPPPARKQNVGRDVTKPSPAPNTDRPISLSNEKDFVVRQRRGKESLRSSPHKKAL
inactive: [1] -0.023 | filanesib -0.114 | zotarolimus 0.035 | idasanutlin -0.103 | alisertib -0.073 | [2] -0.283 | gefitinib -0.031 | [3] 0.019 | lapatinib 0.046 | pictilisib -0.036
